Reference: PubChem BioAssay
Results with a measured potency or affinity are listed apart. Calls of active or inactive are those of the source. Cut-off not given; nearly all actives show IC50 up to about 0.91 µM.

biological target: Calcium-dependent protein kinase 4 (Plasmodium falciparum (isolate 3D7)) (UniProt Q8IBS5); test: PfCDPK4 kinase inhibitors, biochemical, TCAMS library (AID 1159588); settings: recombinant PfCDPK4, Kinase-Glo ATP depletion luminescence
Sequence (Q8IBS5 whole entry, looked up): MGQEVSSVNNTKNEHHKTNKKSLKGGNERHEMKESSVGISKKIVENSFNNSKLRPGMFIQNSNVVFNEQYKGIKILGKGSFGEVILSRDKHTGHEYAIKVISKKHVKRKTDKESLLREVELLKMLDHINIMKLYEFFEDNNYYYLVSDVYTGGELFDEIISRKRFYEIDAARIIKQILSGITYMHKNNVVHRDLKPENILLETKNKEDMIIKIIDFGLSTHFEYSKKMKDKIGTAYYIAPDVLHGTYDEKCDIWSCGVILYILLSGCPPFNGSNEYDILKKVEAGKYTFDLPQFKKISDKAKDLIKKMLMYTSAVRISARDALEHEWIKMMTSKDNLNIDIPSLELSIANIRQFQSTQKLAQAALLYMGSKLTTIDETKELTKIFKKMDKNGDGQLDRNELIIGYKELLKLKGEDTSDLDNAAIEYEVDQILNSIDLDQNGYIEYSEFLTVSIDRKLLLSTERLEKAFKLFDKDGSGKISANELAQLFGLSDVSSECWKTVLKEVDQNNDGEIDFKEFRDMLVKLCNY

outcome, inactive:
Cc1ccc(CCC(C)NCC(O)c2cccc(C(F)(F)F)c2)cc1 (stereo not given)
O=C(NCc1cccc(C(F)(F)F)c1)C(c1cc2ccccc2o1)N1CCN(C(c2ccccc2)c2ccccc2)CC1 (stereo not given)
COc1ccc(Cl)cc1N1CCN(CCCNC(=O)c2ccc(-c3nc4ccc(C(F)(F)F)cc4[nH]3)c(C)c2)CC1
CCCCOC(=O)C1=C(C)NC2=C(C(=O)CCC2)C1c1ccc(OC)c(Br)c1 (stereo not given)
Cc1cccc(-c2ccc3c(c2)CC(NCc2cccc(-n4ccnc4)c2)C3)c1 (stereo not given)
CNC(=O)c1ccccc1Nc1nc(Nc2cccnc2)ncc1C
CC(C)(C)S[C@H]1S[C@H](SC(C)(C)C)[C@@H](OC(=O)c2ccccc2)C(OC(=O)c2ccccc2)[C@H]1OC(=O)c1ccccc1 (stereo not given in full)
CSC1=NC(=Nc2ccccc2C)C2(CCC(C(C)(C)C)CC2)N1c1ccccc1Cl (stereo not given)
O=C(Nc1ccc(F)cc1)c1cnc(N2CCN(c3ccncc3)CC2)c(Cl)c1
CC1Cc2ccccc2N1CC(=O)Nc1cc(C(F)(F)F)ccc1-n1cncn1 (stereo not given)
